Measurements as given in PubChem BioAssay AID1159580 (chemical genetic matrix, 2015).
Screen size: about 5,500 compounds; about 2,000 (36%) were called active. Not shown: some 18% with an inconclusive outcome. The list shows a part of the results. A number with no mark means an inactive call. Cut-off read from the data, not from the text of the source: active = normalized growth mostly below about 0.91 (no sharp cut-off); inconclusive = no clear call, values can overlap the other calls; inactive = mostly above about 0.92.

Experiment: chemical genetic growth profiling, strain panel (AID 1159580);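 note: tested at 20 µM; growth read once vehicle control cultures reached saturation at 30 °C; 1 = growth at the plate median or of vehicle wells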
Settings: growth OD
[1] = S. cerevisiae deletion strains, locus YAL013W, strain DEP1, stronger effect = lower value
[2] = S. cerevisiae deletion strains, locus YBR229C, strain ROT2, stronger effect = lower value
[3] = S. cerevisiae deletion strains, locus YDL101C, strain DUN1, stronger effect = lower value
[4] = S. cerevisiae deletion strains, locus YDR150W, strain NUM1, stronger effect = lower value
[5] = S. cerevisiae deletion strains, locus YEL061C, strain CIN8, stronger effect = lower value
[6] = S. cerevisiae deletion strains, locus YGR078C, strain PAC10, stronger effect = lower value
[7] = S. cerevisiae deletion strains, locus YHR030C, strain SLT2, stronger effect = lower value
[8] = S. cerevisiae deletion strains, locus YHR087W, strain rtc3, stronger effect = lower value
[9] = S. cerevisiae deletion strains, locus YJR043C, strain POL32, stronger effect = lower value
[10] = S. cerevisiae deletion strains, locus YJR075W, strain HOC1, stronger effect = lower value
[11] = S. cerevisiae deletion strains, locus YLR039C, strain RIC1, stronger effect = lower value
[12] = S. cerevisiae deletion strains, locus YLR058C, strain SHM2 (second series), stronger effect = lower value
[13] = S. cerevisiae deletion strains, locus YLR085C, strain ARP6, stronger effect = lower value
[14] = S. cerevisiae deletion strains, locus YLR262C, strain YPT6, stronger effect = lower value
[15] = S. cerevisiae deletion strains, locus YML094W, strain GIM5, stronger effect = lower value
[16] = S. cerevisiae deletion strains, locus YMR219W, strain ESC1, stronger effect = lower value
[17] = S. cerevisiae deletion strains, locus YMR263W, strain SAP30, stronger effect = lower value
[18] = S. cerevisiae deletion strains, locus YNL153C, strain GIM3, stronger effect = lower value
[19] = S. cerevisiae deletion strains, locus YNL298W, strain CLA4 (second series), stronger effect = lower value
[20] = S. cerevisiae deletion strains, locus YNL322C, strain KRE1, stronger effect = lower value
[21] = S. cerevisiae deletion strains, locus YNR030W, strain Alg12, stronger effect = lower value
[22] = S. cerevisiae deletion strains, locus YPL055C, strain LGE1, stronger effect = lower value
[23] = S. cerevisiae deletion strains, locus YPL241C, strain CIN2, stronger effect = lower value
[24] = S. cerevisiae deletion strains, locus YPR135W, strain CTF4, stronger effect = lower value

N#Cc1ccc(Oc2ccc(Cl)cc2)nc1
normalized growth [1]: 1.04
normalized growth [2]: 0.975
normalized growth [3]: 0.944
normalized growth (S. cerevisiae deletion strains, locus YDL134C, strain PPH21, stronger effect = lower value): 0.985
normalized growth [4]: 1.01
normalized growth [5]: 0.977
normalized growth [6]: 1
normalized growth (S. cerevisiae deletion strains, locus YGR229C, strain SMI1, stronger effect = lower value): 0.987
normalized growth [7]: 0.86
normalized growth [8]: 0.992
normalized growth [9]: 0.984
normalized growth [10]: 0.968
normalized growth [11]: 1.09
normalized growth [12]: 0.966
normalized growth [13]: 1.05
normalized growth [14]: 1.05
normalized growth [15]: 1.03
normalized growth [16]: 0.971
normalized growth [17]: 1.02
normalized growth [18]: 0.986
normalized growth [19]: 0.977
normalized growth [20]: 0.98
normalized growth [21]: 1.02
normalized growth (S. cerevisiae deletion strains, locus YOL006C, strain TOP1, stronger effect = lower value): 0.903
normalized growth [22]: 1.14
normalized growth [23]: 0.886
normalized growth [24]: 1.2

NC(=S)c1ccc(Oc2ccc(Cl)cc2)nc1
normalized growth [1]: 0.064 (active)
normalized growth [2]: 0.0587 (active)
normalized growth [3]: 0.0679 (active)
normalized growth [4]: 0.0611 (active)
normalized growth [5]: 0.0551 (active)
normalized growth [6]: 0.0731 (active)
normalized growth [7]: 0.0713 (active)
normalized growth [8]: 0.0597 (active)
normalized growth (S. cerevisiae deletion strains, locus YJL187C, strain SWE1, stronger effect = lower value): 0.0568 (active)
normalized growth [9]: 0.0583 (active)
normalized growth [10]: 0.0782 (active)
normalized growth [11]: 0.0764 (active)
normalized growth [12]: 0.0563 (active)
normalized growth [13]: 0.0896 (active)
normalized growth [14]: 0.0758 (active)
normalized growth [15]: 0.0624 (active)
normalized growth [16]: 0.0569 (active)
normalized growth [17]: 0.0585 (active)
normalized growth (S. cerevisiae deletion strains, locus YMR307W, strain GAS1, stronger effect = lower value): 0.112 (active)
normalized growth [18]: 0.0622 (active)
normalized growth [19]: 0.0667 (active)
normalized growth [20]: 0.0647 (active)
normalized growth [21]: 0.0581 (active)
normalized growth [22]: 0.0942 (active)
normalized growth [23]: 0.0912 (active)
normalized growth [24]: 0.194 (active)
normalized growth (S. cerevisiae strains, strain wild type, stronger effect = lower value): 0.0499 (active)
